This note sets out measurements from PubChem BioAssay (Tox21).

The structures appear in SMILES notation. Results filed as inconclusive are left out. A number with no mark means an inactive call. Calls of active or inactive are those of the source. Calls come from the whole dose curve.
% is set by controls: 0 for no effect and ±100 for the full control effect; potency is the fitted concentration of half-maximal effect.

This assay in a line: p53 small molecule agonists, cell-based qHTS assay: qHTS cell viability counter screen (AID 1963581). Note: nearly all actives have a fitted effect of over 45% in size. The note with it: p53RE-bla HCT-116 viability, ATP luminescence, 16 h; series mostly up to 66 µM; activity change, negative = cytotoxicity: at the top concentration. The text has this: National Center for Advancing Translational Sciences [NCATS]
Division of Preclinical Innovation [DPI]
U.S. Environmental Protection Agency [EPA]
National Institutes of Environmental Health Sciences [NIEHS]
National Toxicology Program [NTP]
U.S. Food and Drug Administration [FDA]
p53, a tumor suppressor protein, is activated following cellular insult, including DNA damage and other cellular stresses. The activation of p53 regulates cell fate by inducing DNA repair, cell cycle arrest, apoptosis, or cellular senescence. The activation of p53, therefore, is a good indicator of DNA damage and other cellular stresses. The CellSensor p53RE-bla HCT-116 cell line (Invitrogen) contains a stably integrated beta-lactamase reporter gene under control of the p53 response elements. The activation of the reporter gene under culture conditions can be detected by fluorescence intensity. This cell line was used to screen the Tox21 compound library in a 1536-well plate format and to identify agonists that activate the p53 signaling pathway. The cytotoxicity of the Tox21 compound library against the p53 RE-bla HCT-116 cell line was tested in parallel by measuring the intra cellular ATP content in the same wells.
Tox21 Assay Protocol Summary:
The p53RE-bla cells were dispensed at 4,000 cells/5 ul/well in 1536-well black wall/clear bottom plates using a Multidrop dispenser. After the assay plates were incubated at a 37 C/5% CO2 incubator for 5 hours, 23 nL of compounds dissolved in DMSO, positive controls or DMSO only was transferred to the assay plate by a pin tool. The plates were incubated at 37 C for 16 hours. After 1 uL of LiveBLAzerTM B/G FRET substrate was added using a Flying Reagent Dispenser, the plates were incubated at room temperature for 2 hours, and fluorescence intensity was measured by an Envision plate reader. For cell viability readout that measures cytotoxicity, 4 ul/well of CellTiter-Glo reagent was added into the assay plates using a Flying Reagent Dispenser. After 30 min incubation at room temperature, the luminescence intensity in the plates was measured using a ViewLux plate reader.
A general note: In qHTS, concentration-response curves come from the screen itself.
Turning to `O=C1c2ccccc2C(=O)C1c1ccc2ccccc2n1`, the “activity change, negative = cytotoxicity” value was -6.91% [at 30.3 µM]. `Nc1cccc(S(=O)(=O)O)c1`: the “activity change, negative = cytotoxicity” value was 0%. Take `CCC(C(=O)OCCN(CC)CC)c1ccccc1` (stereo not given): the “activity change, negative = cytotoxicity” value was -9.79% [at 30.3 µM]. On to `CC(C(=O)O)c1cccc(Oc2ccccc2)c1` (stereo not given), for which the “activity change, negative = cytotoxicity” value was 0.151% [at 30.3 µM]. `CC1=C(C(=O)OC(C)C)C(c2cccc([N+](=O)[O-])c2)C(C(=O)OC2CN(C(c3ccccc3)c3ccccc3)C2)=C(N)N1` (stereo not given): the Potency was 11.2 µM (active). With `CCOc1nc2cccc(C(=O)O)c2n1Cc1ccc(-c2ccccc2-c2nn[nH]n2)cc1`, the “activity change, negative = cytotoxicity” value is 1.52% [at 30.3 µM]. As for `CCCn1cnc2c1c(=O)n(CCCCC(C)=O)c(=O)n2C`, the “activity change, negative = cytotoxicity” value was 0.474% [at 30.3 µM]. As to `Fc1ccc([C@@H]2CCNC[C@H]2COc2ccc3c(c2)OCO3)cc1`, the “activity change, negative = cytotoxicity” value was -2.05% [at 30.3 µM].

With `Cc1cc(-c2ccccc2)nnc1NCCN1CCOCC1`, the “activity change, negative = cytotoxicity” value was 2.75% [at 30.3 µM]. The same measure, in the same setting: as for `CCCCCCCCCC=O`, the figure is 6.12%; as for `Cc1ccc(C(=O)Oc2ccc(C(O)CNC(C)(C)C)cc2OC(=O)c2ccc(C)cc2)cc1` (stereo not given), -1.55% [at 30.3 µM]; as for `CCOC(=O)C(=O)CCc1ccccc1`, -7.72% [at 30.3 µM]. Regarding `Oc1c(I)cc(I)c2cccnc12`, the “activity change, negative = cytotoxicity” value is -2.56% [at 30.3 µM]. As to `CN1CCN(c2c(F)cc3c(=O)c(C(=O)O)cn4c3c2OCN4C)CC1`, the activity change, negative = cytotoxicity is 0.627% [at 13.5 µM]. In the case of `O=S(O)O`, the activity change, negative = cytotoxicity was 16.3% [at 13.5 µM]. Take `NCc1ccco1`: the “activity change, negative = cytotoxicity” value was -1.04%. On the same count and under the same terms, as for `C/C=C\C/C=C/CCCCCCCCOC(C)=O`, the figure is -16.5%. With `CCCCCCC(O)CCCCCCCCCCC(=O)OC` (stereo not given), the “activity change, negative = cytotoxicity” value was -4.5%.

On to `c1ccc(CCNc2nc(-c3ccccc3)cs2)cc1`, for which the “activity change, negative = cytotoxicity” value was -12.8% [at 30.3 µM].

In the case of `O=C(NC(Cc1cc(=O)[nH]c2ccccc12)C(=O)O)c1ccc(Cl)cc1` (stereo not given), the “activity change, negative = cytotoxicity” value is 11.9% [at 30.3 µM].

Take `CC(C)(O)CCCC1=CCC(C=O)CC1` (stereo not given): the “activity change, negative = cytotoxicity” value is 0%. For `COCCOC(=O)C1=C(C)NC(C)=C(C(=O)OC/C=C/c2ccccc2)C1c1cccc([N+](=O)[O-])c1` (stereo not given), the “activity change, negative = cytotoxicity” value was 5.05% [at 30.3 µM]. For `CS(=O)(=O)c1ccc([C@@H](C[C@H]2CCC(=O)C2)C(=O)Nc2cnccn2)cc1Cl`, the “activity change, negative = cytotoxicity” value is 26.7%. Regarding `CCN1CCN(c2cc(-c3ccc(F)cc3)c3c(n2)CCCCCC3)CC1`, the activity change, negative = cytotoxicity is 1.98% [at 13.5 µM]. Consider `CC(C)c1ccc(C#N)cc1`, for which the “activity change, negative = cytotoxicity” value was 6.4%. As for `N#C/C(=C1\SCC(c2ccccc2Cl)S1)n1ccnc1` (stereo not given), the “activity change, negative = cytotoxicity” value is 14% [at 30.3 µM].

For the compound `c1ccc([C@H]2CN3CCSC3=N2)cc1`, the “activity change, negative = cytotoxicity” value is 3.11% [at 30.3 µM]. As for `CCOC(=O)CS`, the “activity change, negative = cytotoxicity” value is -1.82%. `CCOC(=O)Oc1ccc(CCNC(=O)[C@H](CCSC)NC(C)=O)cc1OC(=O)OCC`: the “activity change, negative = cytotoxicity” value is -1.62% [at 30.3 µM]. The same measure, in the same setting: the figure for `CC(C)(C)c1cc(CCC(=O)NN)cc(C(C)(C)C)c1O` is -0.678%; for `CC(CC(C)(C)C)CC(C)(C)CC(C)(C)C` (stereo not given) it is 2.4% [at 30.3 µM]; for `CN(C)CCN1CCN(c2cccc(Cl)c2)C1=O` it is -25% [at 30.3 µM]. Turning to `NC(=O)c1ccncc1`, the “activity change, negative = cytotoxicity” value was 14.4%. Turning to `O=C(O)c1cc(Cl)cc(Cl)c1O`, the “activity change, negative = cytotoxicity” value was -16%. Still for that read-out and setting: as for `O=C(OCC1CO1)C1CCCCC1C(=O)OCC1CO1` (stereo not given), the figure is 17.3%.

Turning to `CNS(=O)(=O)CCc1ccc2[nH]cc(C3CCN(C)CC3)c2c1`, the “activity change, negative = cytotoxicity” value is -11.3% [at 30.3 µM]. For the compound `CCC(=O)CC(C)CC` (stereo not given), the activity change, negative = cytotoxicity is 22.9% [at 0.249 µM]. In the case of `O=C(O)c1cc(Cl)cc([N+](=O)[O-])c1Cl`, the “activity change, negative = cytotoxicity” value is -1.25%. For the compound `O=C1C(CCS(=O)c2ccccc2)C(=O)N(c2ccccc2)N1c1ccccc1` (stereo not given), the “activity change, negative = cytotoxicity” value was -14.8% [at 30.3 µM].

With `CC[C@H](NC(C)C)[C@H](O)c1ccc(O)c2[nH]c(=O)ccc12`, the “activity change, negative = cytotoxicity” value is 2.92% [at 30.3 µM].
